Compound activity deposited in PubChem by National Center for Advancing Translational Sciences (NCATS).
S2 tox: reduces viability in counter-screen for ATXN expression inhibitors; S2 cells (HEK-293 line with an ATXN2-luciferase reporter) viability, CellTiter-Fluor protease fluorescence, 24 h; Potency, µM (series often up to 56.7 µM), actives largely listed as cytotoxic; 400,000 compounds, 0.49% hits; note: potency is the fitted concentration of half-maximal effect; nearly all actives have a fitted effect of over 40% in size
ATXN2 expr inh: ATXN2 expression inhibition; HEK-293 ATXN2-luciferase reporter, luminescence, 24 h; Potency, µM (titrated, usually from 57 µM), without a hit: top-dose activity change, negative = inhibition, actives largely listed as inhibitors; 360,000 compounds, 0.72% hits; AID 1745845; note: potency is the fitted concentration of half-maximal effect; % is set by controls: 0 for no effect and ±100 for the full control effect; nearly all actives have a fitted effect of over 55% in size
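qHTS (up to 57 uM final) was run with 24 h compound exposure of reporter cells at 37 °C. Each well was multiplexed: SteadyGlo luminescence measured ATXN2-luciferase expression after a fluorogenic Gly-Phe-AFC viability readout (25 uM final).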
D3 ag: agonists of human D3 dopamine receptor; P35462; D3R DiscoveRx beta-arrestin cells, luminescence, 90 min; max activation, %; 410,000 compounds, 0.58% hits; AID 652048; in the data active = max activation above about 30%; note: 0% is about no effect
Target sequence (P35462 whole entry, looked up): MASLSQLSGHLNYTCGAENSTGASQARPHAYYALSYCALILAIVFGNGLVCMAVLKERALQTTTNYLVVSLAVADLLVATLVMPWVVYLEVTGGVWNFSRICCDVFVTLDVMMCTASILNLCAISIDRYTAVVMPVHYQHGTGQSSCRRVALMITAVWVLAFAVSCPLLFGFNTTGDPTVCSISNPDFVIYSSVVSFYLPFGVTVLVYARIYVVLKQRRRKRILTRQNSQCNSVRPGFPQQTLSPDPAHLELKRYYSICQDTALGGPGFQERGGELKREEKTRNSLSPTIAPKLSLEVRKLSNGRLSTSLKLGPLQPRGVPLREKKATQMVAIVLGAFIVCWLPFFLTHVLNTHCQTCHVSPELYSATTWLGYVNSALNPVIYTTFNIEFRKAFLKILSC
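Agonist-mode cell screen: cells plated at 1500/well and incubated overnight at 37 °C, then exposed to library compounds for 90 min at 37 °C. Detection reagent was added for 30–60 min at room temperature, and luminescence was read.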
IL-1B inflam inh: inhibitors of inflammasome signaling (IL-1 beta secretion). AID 743279. 360,000 compounds, 4.7% hits. activity change, % at 57.5 µM. THP-1 LPS/ATP IL-1B secretion, AlphaLISA, 16 h; hits give low values; in the data active = activity change below about -50%; inconclusive = mostly about -30% to -49%; note: % is set by controls: 0 for no effect and ±100 for the full control effect
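THP-1 cells pretreated 1 hr with compounds (up to 57.5 uM final), then stimulated with LPS (250 ng/mL final) plus ATP (1.25 mM final); secreted IL-1B measured by AlphaLISA after 16 hr, decreased signal indicating inhibition.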
DRD3 antagonist: blocks the human D3 dopamine receptor | 360,000 compounds, 2.5% hits | D3R cells, DiscoveRx beta-arrestin luminescence, antagonist mode; hits give low values | max response, negative = inhibition, % | P35462; in the data active = max response below about -50%; inconclusive = no clear call, values can overlap the other calls; note: % is set by controls: 0 for no effect and ±100 for the full control effect
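Cells expressing the human receptor were seeded at 1500 cells/well, incubated overnight at 37 degrees C in 5% CO2, then exposed to library compounds with dopamine controls for 90 minutes at 37 degrees C before luminescent detection.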
Integrin act MD: activators of alpha7 integrin expression for muscular dystrophy; 350,000 compounds, 0.064% hits; AID 624291; Potency, µM (titrated, usually from 38.3 µM), for the others: at the highest dose activation, actives largely listed as activators; alpha7betagal myoblasts, beta-gal FDG fluorescence, 48 h;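 note: potency is the fitted concentration of half-maximal effect; 100% = response of the positive control SU9516; nearly all actives have a fitted effect of over 60% in size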
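alpha7betagal+/- myoblasts (passage 13, 250/well) treated 48 h at 37C with compounds at 1:260 dilution of DMSO stock. Lysed, then beta-galactosidase activity read as FDG fluorescence (ex 480/em 540) after 30 min, with pre-read for autofluorescence.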
An asterisk follows results filed as active. Rows were chosen to be rich in hits. Some 7% of all compounds tested hit in one or more screens of this group. Unless noted, calls come from the whole dose curve; as a rule, active = well fitted curve in the direction sought with a large enough effect; inconclusive = small, poorly fitted or top-dose-only effect, or another doubt; inactive = no such curve, though single readings can be large; an effect the other way counts as inactive or inconclusive.

Screening O=C(NCCNc1nccc(C(F)(F)F)n1)c1cccc(C(F)(F)F)c1 returned S2 tox inactive, ATXN2 expr inh -23%, D3 ag -17, IL-1B inflam inh 35, DRD3 antagonist -15 and Integrin act MD -23%.
COC(=O)[C@H](Cc1c[nH]c2ccccc12)NCc1cccc(B(O)O)c1 was read as S2 tox inactive, ATXN2 expr inh 41%, D3 ag -6, IL-1B inflam inh -66*, DRD3 antagonist -9 and Integrin act MD 7%.
`COc1ccccc1/C=C/CN1CCC(Oc2ccc(C(=O)N3CCCCC3)cc2)CC1` gave S2 tox inconclusive, ATXN2 expr inh -7%, D3 ag -50, IL-1B inflam inh -57*, DRD3 antagonist -105* and Integrin act MD -31%.
For Cc1nc(-n2nc(C)c(Cc3ccccc3Cl)c2C)sc1C(=O)Nc1ccccc1F the results were D3 ag -11.
`CC[C@H](C)[C@H]1CNC(=S)N1CC1CCN(CC2CCC(C)CC2)CC1` (stereo not given in full) gave S2 tox inactive, ATXN2 expr inh 0%, D3 ag -51, IL-1B inflam inh -3, DRD3 antagonist -104* and Integrin act MD 0%.
`Cc1cc(NC(=O)CSc2nc3cc4c(cc3c(=O)n2CCc2ccccc2)OCO4)no1` gave S2 tox inactive, ATXN2 expr inh -1%, D3 ag 2, IL-1B inflam inh 46, DRD3 antagonist -53* and Integrin act MD 4%.
`CCN1C(=O)C(CC(=O)Nc2ccc(OC)cc2)N(CCc2ccc(OC)cc2)C1=S` (stereo not given) gave S2 tox inactive, ATXN2 expr inh -24%, D3 ag 1, IL-1B inflam inh -86*, DRD3 antagonist -14 and Integrin act MD -35%.
Screening O=C(CSc1ccccc1F)NCC(c1ccco1)N1CCCCC1 (stereo not given) returned S2 tox inactive, D3 ag -4, IL-1B inflam inh 13, DRD3 antagonist 4 and Integrin act MD -11%.
For NS(=O)(=O)c1ccc(CCNC(=O)C(=O)Nc2cc3c4c(c2)CC(=O)N4CCC3)cc1 the results were S2 tox inactive, ATXN2 expr inh 10%, D3 ag 5, IL-1B inflam inh 7, DRD3 antagonist 9 and Integrin act MD 5%.
`COc1ccc(-c2csc(=NCCO)n2-c2ccccc2)cc1` gave S2 tox inactive, ATXN2 expr inh -24%, D3 ag -2, IL-1B inflam inh -74*, DRD3 antagonist 33 and Integrin act MD 13%.
Screening CC(=O)Nc1cccc(C(=O)/C=C/c2ccc(F)cc2)c1 returned S2 tox inconclusive, ATXN2 expr inh inconclusive, D3 ag -14, IL-1B inflam inh -192*, DRD3 antagonist -14 and Integrin act MD -67%.
Screening C(=C\c1nc(N2CCCC2)c2ccccc2n1)/c1ccccc1 returned S2 tox inconclusive, ATXN2 expr inh inconclusive, D3 ag -15, IL-1B inflam inh -98*, DRD3 antagonist 15 and Integrin act MD inconclusive.
Screening COc1ccccc1CN(C(=O)CCl)C(C(=O)NC1CCCCC1)c1ccncc1 (stereo not given) returned S2 tox inconclusive, ATXN2 expr inh 4%, D3 ag -3, IL-1B inflam inh 5, DRD3 antagonist 6 and Integrin act MD 8%.
`COc1ccc(N2CCN(C(=O)Cn3nnc(-c4ccc(OC)c(OC)c4)n3)CC2)cc1` gave S2 tox inactive, ATXN2 expr inh -9%, D3 ag 20, IL-1B inflam inh 20, DRD3 antagonist 18 and Integrin act MD -8%.
CC(C)N=C1NN=C(c2ccc(F)cc2)CS1 was read as S2 tox inactive, ATXN2 expr inh inconclusive, D3 ag -1, IL-1B inflam inh -1, DRD3 antagonist 0 and Integrin act MD 16%.
CCc1cc(/C(Cc2ccc3ccccc3n2)=N\O)c(O)cc1O was read as S2 tox inactive, ATXN2 expr inh 15%, D3 ag 10, IL-1B inflam inh -101*, DRD3 antagonist 11 and Integrin act MD 21%.
Screening Cc1ccc(NC(=O)c2nnn(-c3cccc(C(F)(F)F)c3)c2N)cc1 returned S2 tox inactive, ATXN2 expr inh -16%, D3 ag 2, IL-1B inflam inh -5, DRD3 antagonist 10 and Integrin act MD 1%.
For Cc1cc(NC(=O)COC(=O)[C@H](Cc2c[nH]c3ccccc23)NC(=O)c2ccc(F)cc2)no1 the results were S2 tox inactive, ATXN2 expr inh 3%, D3 ag 0, IL-1B inflam inh 20, DRD3 antagonist -51* and Integrin act MD -9%.
`Cc1ccc(S(=O)(=O)NCCSCc2ccccc2)cc1` gave S2 tox inactive, ATXN2 expr inh 1%, D3 ag -3, IL-1B inflam inh -1, DRD3 antagonist 7 and Integrin act MD 6%.
`COc1ccc(/C(C)=N/NC2=NCCN2)cc1Cl` gave S2 tox inconclusive, ATXN2 expr inh -29%, D3 ag -5, IL-1B inflam inh -74*, DRD3 antagonist -22 and Integrin act MD -22%.
Cn1nc(-c2ccc(Cl)cc2)c2cc(C(=O)NCCCN3CCCC3)sc21 was read as S2 tox 18µM*, ATXN2 expr inh 20µM*, D3 ag -19, IL-1B inflam inh -89*, DRD3 antagonist inconclusive and Integrin act MD -50%.
Screening OC1(c2cccs2)CN(c2ccccc2)C2=[N+]1CCCC2 (stereo not given) returned S2 tox inactive, ATXN2 expr inh -5%, D3 ag -9, IL-1B inflam inh -87*, DRD3 antagonist -3 and Integrin act MD -36%.
Screening O=C1CN2Cc3c(ccc(Cl)c3Cl)N=C2N1 returned S2 tox inactive, ATXN2 expr inh inconclusive, D3 ag -2, IL-1B inflam inh 13 and DRD3 antagonist 13.
CCCCCCN1C[C@@H](O)[C@H](n2cc(C3CC3)nn2)C[C@@H]1c1ccccc1 was read as S2 tox inconclusive, ATXN2 expr inh inconclusive, D3 ag -4, IL-1B inflam inh -12, DRD3 antagonist -25 and Integrin act MD -21%.
For CCOC(=O)c1ccc(NC(=O)c2nc[nH]c2C(=O)NCCNC(=O)c2[nH]cnc2C(=O)Nc2ccc(C(=O)OCC)cc2)cc1 the results were S2 tox inactive, ATXN2 expr inh -2%, D3 ag 29, IL-1B inflam inh 13, DRD3 antagonist 10 and Integrin act MD 28%.
